# According to PubChem BioAssay AID1117271 (Broad Institute, 2014):
# Measured potencies and affinities stand elsewhere. The source made the active and inactive calls. No rule for the calls is given here.
# Experiment: inhibitors of orthopox intermediate gene expression, dose response, cell-based, single fluorophore reporter, dry powder (AID 1117271)
compound,measurement,value
COc1ccccc1-c1ccc(CN(C)C[C@@H]2Oc3cc(C#C[C@@H](C)O)ccc3S(=O)(=O)N([C@@H](C)CO)C[C@@H]2C)cc1,outcome,inactive
